GIRK2 activator – Activates human GIRK2-containing potassium channels; P48051; HEK293 GIRK2/NPY4 cells, thallium flux fluorescence; activation (% efficacy), % for hits at 37.5 µM; 34,000 tested, under 10 active; AID 1259324;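 active means primary screen hit, no activity in plain HEK293 cells, and in GIRK2-only cells above 5% efficacy rising with concentration; inactive means the rest, including fluorescent compounds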;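 further: efficacy is normalized control-subtracted fluorescence 15 s after thallium addition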
AMPAR-TARP mod – modulators of AMPA receptor GluA2-stargazin complexes | calls only at 30 µM | O88602+P19491 | HEK293 GluA2+stargazin, membrane potential dye (FDSS), glutamate EC50; hits were called plate by plate, in both directions | AID 1259245 | 40,000 tested, 3.5% active;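 active means any of four per-well response measures lying three or more SD from its plate-wide compound average, in either direction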
Target sequence (O88602 whole entry, looked up): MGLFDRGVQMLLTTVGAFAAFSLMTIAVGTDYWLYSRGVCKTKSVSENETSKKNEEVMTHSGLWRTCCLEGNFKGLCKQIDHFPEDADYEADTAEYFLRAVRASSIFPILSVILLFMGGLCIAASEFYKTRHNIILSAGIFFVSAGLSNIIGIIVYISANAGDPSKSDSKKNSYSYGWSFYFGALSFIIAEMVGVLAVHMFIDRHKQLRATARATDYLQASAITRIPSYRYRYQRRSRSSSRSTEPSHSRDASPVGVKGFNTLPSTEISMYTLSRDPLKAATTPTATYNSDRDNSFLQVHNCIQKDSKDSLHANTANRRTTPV
Target sequence (P19491 whole entry, looked up): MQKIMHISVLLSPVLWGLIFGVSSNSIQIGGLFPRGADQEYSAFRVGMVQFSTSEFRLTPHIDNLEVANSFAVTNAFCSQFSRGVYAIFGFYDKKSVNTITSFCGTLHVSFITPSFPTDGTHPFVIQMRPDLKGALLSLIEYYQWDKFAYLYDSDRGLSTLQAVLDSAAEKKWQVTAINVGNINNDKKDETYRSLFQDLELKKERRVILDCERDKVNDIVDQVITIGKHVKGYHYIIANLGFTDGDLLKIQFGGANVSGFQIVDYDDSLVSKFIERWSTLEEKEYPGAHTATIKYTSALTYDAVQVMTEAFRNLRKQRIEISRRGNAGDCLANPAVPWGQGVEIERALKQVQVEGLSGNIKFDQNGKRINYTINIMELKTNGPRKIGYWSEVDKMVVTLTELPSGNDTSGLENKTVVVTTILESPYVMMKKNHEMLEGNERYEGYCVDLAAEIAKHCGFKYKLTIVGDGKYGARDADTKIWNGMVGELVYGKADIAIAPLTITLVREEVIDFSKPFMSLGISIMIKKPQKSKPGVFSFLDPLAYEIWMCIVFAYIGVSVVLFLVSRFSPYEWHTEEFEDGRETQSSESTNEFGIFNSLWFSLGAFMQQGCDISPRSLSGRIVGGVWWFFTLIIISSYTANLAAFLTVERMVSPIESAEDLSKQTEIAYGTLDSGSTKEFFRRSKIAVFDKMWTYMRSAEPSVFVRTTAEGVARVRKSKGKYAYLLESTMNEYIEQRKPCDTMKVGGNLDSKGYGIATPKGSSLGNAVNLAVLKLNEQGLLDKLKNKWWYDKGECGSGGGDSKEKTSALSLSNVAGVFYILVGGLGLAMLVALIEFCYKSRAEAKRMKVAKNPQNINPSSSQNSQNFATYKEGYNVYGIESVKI
* = called active by the depositor; i = inactive; . = no result given; + = active, no number; ! = not active in a repeat. This excerpt belongs to a sample that is enriched for hits.

SMILES	GIRK2 activator	AMPAR-TARP mod
N#Cc1ccccc1NC(=O)CSc1nccnc1N1CCSCC1	i	i
O=C(C1CCCC1)N1CCN(c2ccc(-c3ccc(Cl)cc3)nn2)CC1	i	+
Cc1cc(C)n(-c2cc(N3CCCC(C(=O)NCc4ccco4)C3)ncn2)n1 (stereo not given)	i	+
COc1cc(NC(=O)NCCCn2nc(-c3ccc(Cl)cc3)ccc2=O)cc(OC)c1	i	i
Cc1ccc(C(=O)N2CCN(c3nc(C)cc(N4CCCCC4)n3)CC2)cc1	.	i
O=S(=O)(Cc1ccccc1)NCCCN1CCOC(c2ccccc2)C1 (stereo not given)	i	.
Cc1ccc(Cl)cc1N1CCN(C(=O)c2cc3cc(Br)ccc3oc2=O)CC1	i	i
Cc1cc(=O)[nH]c2cc(NC(=O)c3ccc(S(=O)(=O)N(C)C)cc3)ccc12	i	.
COCCn1c(N)c(-c2nc3ccccc3n2C)c2nc3ccccc3nc21	i	+
Cc1ccc(NC(=O)N2CCC3(CC2)NC(=O)N(Cc2ccc(Cl)cc2)C3=O)cc1F	i	+
COc1ccc(N2C(=O)/C(=C/c3ccc(OC)c(OC)c3)SC2=S)cc1	.	i
CN(C)C(=O)CSc1ncnc2sc(-c3ccccc3)cc12	i	+
CCNc1nn(CC(=O)Nc2cccc(CC)c2)c(N)c1-c1nc(-c2ccccc2C)no1	i	i
COc1ccc(NC(=O)CSc2nccn(-c3cc(C)cc(C)c3)c2=O)cc1	.	i
O=S(=O)(c1ccccc1F)N1CCN(c2ccc3nnc(-c4ccco4)n3n2)CC1	i	+
Cc1cc(N2CCN(C)CC2)nc(SCC2COc3ccccc3O2)n1 (stereo not given)	.	+
CSc1ccccc1CN1CCC(CNC(=O)c2cnc3ccccc3n2)CC1	i	i
CC1CCCCN1c1ccc(N2CCN(C(=O)CCC3CCCC3)CC2)nn1 (stereo not given)	i	i
CCOC(=O)C1CCN(C(=S)Nc2ccccc2OC)CC1	.	+
CC(=O)NCCc1nc2ccccc2n1Cc1c(C)c(C)cc(C)c1C	i	+
CC(C)Cn1c(-c2ccc([N+](=O)[O-])cc2)nc2c(c(=O)c3ccccc3n2C)c1=O	.	+
O=C(NC(c1ccccc1)c1ccccc1)c1ccc(S(=O)(=O)NCc2ccco2)o1	i	+
Cc1cnc2c(c1N1CCN(C(=O)c3ccco3)CC1)c(=O)n(CCc1ccccc1)c(=O)n2C	.	i
Cc1ccc(-c2nnc(NC(=O)CN3C(=O)CCC3=O)o2)c(C)c1	.	i
Cc1cc(C)c(S(=O)(=O)N2CCN(c3c(C)cccc3C)CC2)c(C)c1	.	i
SMILES	GIRK2 activator	AMPAR-TARP mod
CC(O)CNc1nc2c(c(=O)[nH]c(=O)n2C)n1CC(O)COc1ccc(Cl)cc1 (stereo not given)	.	i
Cc1cc(-c2nnc(NC(=O)c3ccc(C(C)(C)C)cc3)o2)nn1C	i	i
CCSc1ccccc1C(=O)NCCn1cnc(-c2ccccc2)cc1=O	i	+
CCOC(=O)C1CCN(C(=O)Cc2csc(Nc3ccccc3)n2)CC1	i	i
Cn1c(=O)c2cc(C(=O)NCCc3ccccc3)sc2n(C)c1=O	i	i
Cn1cccc1C(CNC(=O)c1ccc(F)cc1)N1CCOCC1 (stereo not given)	i	+
CSc1ccccc1C(=O)NCC1(O)CCc2ccccc21 (stereo not given)	i	.
COc1ccc(-c2nc3c(c(=O)c4ccccc4n3C)c(=O)n2CC(C)C)cc1	.	i
CS(=O)(=O)N1CCN(C(=O)C2CC(=O)c3ccccc32)CC1 (stereo not given)	i	i
COc1ccc(-c2noc(C3CCN(S(=O)(=O)c4ccc(Cl)cc4)CC3)n2)cc1	i	i
COCCCn1c(N)c(S(=O)(=O)c2ccc(OC)cc2)c2nc3ccccc3nc21	i	i
COc1ccc(SCCC(=O)Nc2cc([N+](=O)[O-])ccc2OC)cc1	i	i
COc1ccc(N2CC(NC(=O)c3ccccc3C(F)(F)F)CC2=O)cc1 (stereo not given)	.	+
O=C(CCCS(=O)(=O)c1ccc(Cl)cc1)Nc1nc2ccc([N+](=O)[O-])cc2s1	.	i
O=[N+]([O-])c1ccc(S(=O)(=O)NCC2COC3(CCCCC3)O2)cc1 (stereo not given)	i	i
O=C(Cn1nc(-n2cccn2)ccc1=O)Nc1ccc(F)c(Cl)c1	i	i
Cc1ccc(C)c(Cn2c(=O)c3c(nc4n(CCCN(C)C)c(C)c(C)n34)n(C)c2=O)c1	i	i
COc1ccccc1-c1c(C)oc2cc(OC(=O)N3CCOCC3)ccc2c1=O	.	i
O=C(COc1cccc2c1CCN(Cc1ccccc1)C2=O)NC1CCCCC1	.	i
COc1cc([N+](=O)[O-])cc2cc(C(=O)N3CCN(c4cccc(C(F)(F)F)c4)CC3)c(=O)oc12	i	+
O=C(NC12CC3CC(CC(C3)C1)C2)N1CCC(c2cccs2)CC1	i	+
CCS(=O)(=O)c1cccc(C(=O)N(CCN2CCOCC2)c2nc3ccccc3s2)c1	i	i
COc1ccc(C(=O)Nc2ccc3c(c2)N(S(=O)(=O)c2ccccc2)CCC3)cc1	.	i
CS(=O)(=O)c1ccc(C(=O)Nc2nnc(Cc3ccc(Cl)s3)o2)cc1	i	.
N#C/C(=C\N1CCC(C(N)=O)CC1)C(=O)Nc1cccc(Cl)c1	i	i
SMILES	GIRK2 activator	AMPAR-TARP mod
Cc1ccc(CN2C(=O)N(c3ccc(C)c(Cl)c3)C3CS(=O)(=O)CC32)cc1 (stereo not given)	i	i
O=C(Nc1ccc(C(F)(F)F)cc1)c1ccc(S(=O)(=O)NCCc2ccccc2)o1	i	i
COc1ccc(C(=O)Oc2c(S(=O)(=O)c3ccc(C)cc3)c(C)nn2C(C)(C)C)cc1OC	.	+
CCOC(=O)c1ccccc1NC(=O)CN1CCC(c2nnc(-c3ccco3)o2)CC1	i	+
CCOC(=O)c1c(C)c(C(=O)NCc2ccco2)c(C)n1CC	i	+
COc1ccc(NC(=O)CSc2nnnn2-c2ccc3ccccc3c2)cc1	i	i
CC(C)CCN1C(=O)C(C)(C)COc2ccc(NC(=O)COc3ccc(F)cc3)cc21	.	+
COc1ccccc1-c1cnn2c(Nc3ccccc3)cc(C)nc12	i	i
CC(=O)NCCc1nc2ccccc2n1CCCOc1cc(C)ccc1C(C)C	i	+
CCOc1cccc2sc(NC(=O)c3ccnn3C)nc12	.	i
Cc1nn(C2CCS(=O)(=O)C2)c2nc(-c3ccco3)cc(C(=O)NCc3c(F)cccc3F)c12 (stereo not given)	i	i
COc1cc(C(=O)Nc2cccc(N3CCCCC3=O)c2)c([N+](=O)[O-])cc1OC	i	i
O=C(CSc1nccn(-c2cccc(F)c2)c1=O)Nc1ccc(F)cc1F	.	i
Cc1nc2ccccn2c1C(=O)NCC1CCN(S(=O)(=O)C2CC2)CC1	i	i
CC1CCCCN1C(=O)CSc1nc(-c2ccccc2)[nH]c1S(=O)(=O)c1ccccc1 (stereo not given)	i	+
CC(=O)Cn1c(=O)c2c(nc3n(-c4ccc(C)cc4C)c(C)c(C)n23)n(C)c1=O	i	i
COc1ccc(C)cc1S(=O)(=O)NC1CNC(=O)C1 (stereo not given)	i	.
Cc1cc(C)c2c(n1)nn1c(N3CCN(Cc4ccccc4)CC3)cc(C)nc21	i	+
COc1ccc(Cl)cc1C(=O)Nc1nnc(-c2ccnn2C(C)C)o1	i	+
O=C(NCC1(O)CCCC1)C(c1ccccc1)c1ccccc1	i	i

Compound activity deposited in PubChem BioAssay by several laboratories.
